This note sets out measurements from PubChem BioAssay.

Test [1] in a line: P. berghei load reduction in hepatocytes – cell-based, HepG2, luciferase luminescence, HepG2 viability, primary screen (AID 624349; in the data active means parasite load remaining mostly below about 12%, no sharp cut-off; inactive means mostly above about 10%;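 further: 100% = mean of DMSO negative control wells on the same plate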). The following applies: P. berghei liver stage in HepG2, luciferase luminescence, concentration not given here; parasite load remaining: stronger effect = lower value; viability: measured here: HepG2 viability without parasites.
Test [2] in a line: signal quenchers or enhancers, Cy5 substrate/SSB – biochemical, NIH Clinical Collection, E. coli SSB, artefact control for HCV NS3 helicase inhibitor project (AID 743268; call rule not given here). The following applies: Cy5-oligo bound E. coli SSB, fluorescence interference.
Test [3] has as its system Hepatitis C virus NS3 helicase. In words: blockers of NS3h binding to DNA – biochemical, fluorescence polarization, NIH Clinical Collection, primary screen (AID 743270; call rule not given here). The following applies: NS3 helicase binding to Cy5-dT15 DNA, stronger effect = higher value, concentration not given here. In general terms: Fluorescence polarisation rises when a labelled molecule tumbles more slowly, as on binding a larger partner.

Test [4] concerns the target Single-stranded DNA-binding protein (Escherichia coli (strain K12)) (UniProt P0AGE0). The test is described as follows: SSB-ssDNA binding inhibitors – biochemical, fluorescence polarization, NIH Clinical Collection, counter-screen for HCV NS3 helicase inhibitor project (AID 743271; in the data active means inhibition above about 28%). The following applies: E. coli SSB-DNA binding, stronger effect = higher value, concentration not given here.

Test [5] in a line: compounds distorting NS3 helicase fluorescence signal – biochemical, NIH Clinical Collection, artefact control for HCV NS3 helicase inhibitor project (AID 743272; call rule not given here;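 further: HCV NS3 helicase with a Cy5 labelled single stranded DNA probe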). The following applies: fluorescence interference counterscreen, HCV NS3 helicase assay; stronger effect = lower value. Background: Counterscreens check selectivity or assay interference.
A short description of test [6]: modulation of C. elegans fzo-1 (AID 1259413; call rule not given here;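 further: fzo-1 mutant C. elegans worms in liquid wells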). The following applies: C. elegans fzo-1 modulator screen, mean read-out; stronger effect = higher value.
Test [7] is described as follows: EMT-state selective cytotoxicity in co-culture – imaging, PC-3E GFP, TEM4-18 mCherry, primary screen (AID 1345086;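 active means compounds killing one labelled cell type while sparing the other, by normalised counts and ratio limits, not self-fluorescent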;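 on all read-outs here: cells exposed to compound for 72 h before imaging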;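 on red/green cell ratio (normalised): normalised mesenchymal count divided by normalised epithelial count so high means epithelial killing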). The following applies: PC-3E GFP / TEM4-18 mCherry co-culture, imaging cell counts, at 1 µM; for red/green cell ratio (normalised): actives lie on both sides, counts scaled to control wells, 1 = unselective.
Test [8] is described as follows: viability loss with induced miR-34 in A549 – imaging, A549 dox-inducible miR-34, nuclei and caspase counts, primary screen (AID 1347080;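 active means compounds whose cell count with miR-34 switched on is under 0.7 times the count with it off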). The following applies: A549 miR-34 inducible, Hoechst nuclei count, 48 h.
Another test concerns F380Y. In words: BK channel mutant inhibitors and activators – cell-based, U2OS BacMam, thallium flux, beta subunits, selectivity assay, profiling panel (AID 1259406).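 Further: initial slope of Thallos dye fluorescence rise after thallium is added; log ratio against the mean of 0.3% DMSO vehicle wells on the same plate.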 The following applies: U2OS BacMam BK variants, at 30 µM.
For another test, the system named is F380Y/beta1. The description is as above. The following applies: U2OS BacMam BK variants, at 30 µM.
The subject of a further test is F380Y/beta2Delta. The test is described as above. The following applies: U2OS BacMam BK variants, at 30 µM.
In the next test the test system is F380Y/beta4. The description is as above. The following applies: U2OS BacMam BK variants, at 30 µM.
Test [9] has as its target Calcium-activated potassium channel subunit alpha-1 (Homo sapiens) + Leucine-rich repeat-containing protein 26 (Homo sapiens) (UniProt Q12791+Q2I0M4). Described as above. The following applies: U2OS BacMam BK variants, F380Y/Slo1WT/gamma1, at 30 µM.
In the next test the test system is R275C. Described as above. The following applies: U2OS BacMam BK variants, at 30 µM.
For a further test, the system named is R275C/beta1. The test is described as above. The following applies: U2OS BacMam BK variants, at 30 µM.
For another test, the system named is R275C/beta2Delta. Described as above. The following applies: U2OS BacMam BK variants, at 30 µM.
Another test deals with R275C/beta4. Described as above. The following applies: U2OS BacMam BK variants, at 30 µM.
For another test, the system named is R275C/Slo1WT/beta2. The description is as above. The following applies: U2OS BacMam BK variants, at 30 µM.
The nature of test [10]: MELAS cybrid and Rieske KO viability enhancers – cell-based, MELAS cybrids, Rieske KO mouse fibroblasts, CellTiter-Glo, primary screen (AID 1508586;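 active means mean z-score across replicates of 1.96 or higher in either the MELAS or the Rieske mutant cell line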;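 further: z relative to plate mean and SD of compound and empty wells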). The following applies: low glucose.
Setting [11] is: measured here: epithelial PC-3E GFP cell survival.
The mark [12] stands for this setting: measured here: mesenchymal TEM4-18 mCherry cell survival.
The mark [13] stands for this setting: stronger effect = lower value, cell number ratio, induced over uninduced.
Where [14] appears, read: measured here: relative caspase fold change +Dox/-Dox.
The mark [15] stands for this setting: measured here: total cells with miR-34 induction, stronger effect = lower value.
Where [16] appears, read: measured here: total cells without miR-34 induction.
[17] abbreviates: MELAS cybrid survival, CellTiter-Glo 48 h, stronger effect = higher value.
Setting [18] is: Rieske KO mouse fibroblast survival, CellTiter-Glo 72 h.

“And” between values parts separate entries of the source, which are not always exact repeats. Equal values may be shown once. The source made the active and inactive calls.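 How the source made its calls, unless noted: active means thallium flux through the channel raised or lowered by more than 3 SD from vehicle-only wells, actives on both sides; inactive means the rest.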

Calcium-activated potassium channel subunit alpha-1 (Homo sapiens) + Leucine-rich repeat-containing protein 26 (Homo sapiens), sequence (Q2I0M4 whole entry, looked up, one chain of several): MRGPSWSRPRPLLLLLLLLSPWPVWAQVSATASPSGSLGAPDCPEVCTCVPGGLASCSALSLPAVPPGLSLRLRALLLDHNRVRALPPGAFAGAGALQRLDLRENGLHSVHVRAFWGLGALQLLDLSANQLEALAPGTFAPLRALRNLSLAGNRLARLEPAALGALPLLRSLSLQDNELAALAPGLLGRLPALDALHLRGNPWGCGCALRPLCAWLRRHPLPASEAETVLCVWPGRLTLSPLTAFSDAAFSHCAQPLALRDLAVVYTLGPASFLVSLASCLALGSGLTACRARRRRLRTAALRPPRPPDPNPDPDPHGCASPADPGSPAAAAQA

Take `NCC(O)c1ccc(O)c(O)c1` (stereo unspecified): the parasite load remaining in [1] was 46.6% (inactive). In addition, in test [1], the viability – broadly, a read-out of living cells in per cent, often relative to untreated cells – turned out to be 90.4%. The fluorescence ratio in test [2] was 1.02 (inactive); in test [5], 0.99 (inactive). The inhibition – broadly, the drop in the measured response relative to a control, in per cent – was -2.27% (inactive) in test [3] and 0.29% (inactive) in [4]. For the same compound, the mean signal in test [6] was 234 (inactive). For the same compound, in test [7], the red/green cell ratio (normalised) is 1.25 (inactive). Further, the normalised cell number was determined as 1.16 in test [7] (setting [11]) and 1.45 in test [7] (setting [12]). The fold change is 1.01 (inactive) and 0.975 (inactive) in test [8] (setting [13]); 1.64 and 1.95 in test [8] (setting [14]). Besides, the cell count was 10900 and 7940 in test [8] (setting [15]); 10800 and 8140 in test [8] (setting [16]). Also, the log fold change Tl+ flux in the test with F380Y was -0.00325 (inactive); in the test on F380Y/beta1, 0.00151 (inactive); with F380Y/beta2Delta, -0.00353 (inactive); in the test with F380Y/beta4, 0.0254 (inactive); in test [9], 0.0514 (inactive); in the test on R275C, 0.0185 (inactive). The log fold change Tl+ flux in the test with R275C/beta1 was 0.035 (inactive); with R275C/beta2Delta, -0.0293 (inactive); with R275C/beta4, 0.0502 (inactive); in the test on R275C/Slo1WT/beta2, 0.093 (inactive).

For the compound `CNCC[C@H](Oc1cccc2ccccc12)c1cccs1`, the parasite load remaining in [1] is 36.5% (inactive) and 51.1% (inactive) and -0.135% (inactive). Moreover, the viability in test [1] was 101% and 64.7% and 0.245%. The fluorescence ratio was 0.96 (inactive) and 0.95 (inactive) in test [2]; 0.93 (inactive) and 0.89 (inactive) in test [5]. In addition, the inhibition in test [3] is 1.19% (inactive) and -5.46% (inactive); in test [4], 2.98% (inactive) and -4.33% (inactive). Also, the mean signal in test [6] was 220 (inactive). Further, the red/green cell ratio (normalised) in [7] is 0.93 (inactive). For the same compound, the values for the normalised cell number in [7] (setting [11]) and in [7] (setting [12]) were 1.07 and 1, respectively. The fold change was 0.93 (inactive) in [8] (setting [13]) and 4.69 in test [8] (setting [14]). The cell count was determined as 10400 in test [8] (setting [15]) and 11200 in test [8] (setting [16]). In addition, the log fold change Tl+ flux in the test on F380Y is -0.075 (inactive); in the test with F380Y/beta1 it was -0.085 (inactive); in the test on F380Y/beta2Delta, 0.0364 (inactive); with F380Y/beta4 it was -0.0361 (inactive); in [9], 0.0212 (inactive); in the test on R275C, 0.0449 (inactive). In addition, the log fold change Tl+ flux with R275C/beta1 is 0.207 (active); with R275C/beta2Delta, 0.066 (inactive); with R275C/beta4, 0.129 (active); in the test on R275C/Slo1WT/beta2 it was 0.0145 (inactive).

`CN(C)CCc1c[nH]c2ccc(Cn3cncn3)cc12`: the parasite load remaining in test [1] was 45% (inactive) and 103% (inactive). In addition, the viability in test [1] was 99.5% and 78.1%. Besides, the fluorescence ratio in [2] was 1.13 (inactive); in test [5], 0.91 (inactive). Moreover, the inhibition in test [3] is 0.4% (inactive); in [4], 5.29% (inactive). Further, the mean signal in [6] was 236 (inactive). Besides, the red/green cell ratio (normalised) in test [7] is 0.92 (inactive). Moreover, the normalised cell number amounted to 1.24 in test [7] (setting [11]) and 1.13 in test [7] (setting [12]). Also, the fold change was 0.991 (inactive) and 0.886 (inactive) and 0.916 (inactive) in [8] (setting [13]); 1.31 and 0.982 and 5.76 in test [8] (setting [14]). Also, the cell count is 7610 and 7730 and 12300 in [8] (setting [15]); 7680 and 8720 and 13400 in test [8] (setting [16]). The z-score is -0.276 (inactive) and 0.545 (inactive) in test [10] (setting [17]); 0.697 and -0.263 in test [10] (setting [18]). Moreover, the log fold change Tl+ flux in the test with F380Y was -0.0521 (inactive); in the test on F380Y/beta1 it was -0.0483 (inactive); in the test on F380Y/beta2Delta it was 0 (inactive); in the test on F380Y/beta4, 0.0107 (inactive); in test [9] it was 0.0357 (inactive); in the test with R275C it was -0.121 (active). In addition, the log fold change Tl+ flux with R275C/beta1 is -0.00809 (inactive); with R275C/beta2Delta it was -0.0421 (inactive); in the test on R275C/beta4, 0.00222 (inactive); in the test with R275C/Slo1WT/beta2, 0.0127 (inactive).

`Cc1cc2c(s1)Nc1ccccc1N=C2N1CCN(C)CC1`: the parasite load remaining in test [1] is 58.8% (inactive) and 82.2% (inactive) and 32.6% (inactive). For the same compound, the viability in test [1] was 151% and 67.6% and 138%. The fluorescence ratio in test [2] is 1.04 (inactive); in test [5], 1 (inactive). Also, the inhibition is -1.19% (inactive) in [3] and -3.18% (inactive) in test [4]. Moreover, the mean signal in test [6] was 245 (inactive). For the same compound, the z-score in [10] (setting [17]) was -0.362 (inactive) and 0.328 (inactive) and 0.46 (inactive); in test [10] (setting [18]), 0.469 and -0.59 and 1.26. Besides, the log fold change Tl+ flux is 0.136 (active) in the test on F380Y; 0.0857 (inactive) with F380Y/beta1; 0.0704 (inactive) with F380Y/beta2Delta; 0.111 (active) with F380Y/beta4; -0.004 (inactive) in [9]; -0.00393 (inactive) with R275C. Besides, the log fold change Tl+ flux in the test on R275C/beta1 is 0.000391 (inactive); in the test with R275C/beta2Delta, -0.0244 (inactive); with R275C/beta4 it was -0.0479 (inactive); in the test on R275C/Slo1WT/beta2, 0.0472 (inactive).

In the case of `CC(C)NCC(O)c1ccc(NS(C)(=O)=O)cc1` (stereo unspecified), the fluorescence ratio is 1.06 (inactive) in test [2] and 0.98 (inactive) in test [5]. Besides, the inhibition was 1.19% (inactive) in test [3] and -3.95% (inactive) in test [4]. The mean signal in [6] is 233 (inactive). Besides, in [7], the red/green cell ratio (normalised) was 0.8 (inactive). Also, the normalised cell number in [7] (setting [11]) was determined as 1.21; in test [7] (setting [12]), 0.97. The z-score in test [10] (setting [17]) was -0.308 (inactive) and -0.43 (inactive) and 0.386 (inactive); in test [10] (setting [18]), 0.759 and -0.504 and 0.277. Also, the log fold change Tl+ flux in the test on F380Y is 0.0283 (inactive); in the test on F380Y/beta1, -0.0363 (inactive); with F380Y/beta2Delta, 0.0277 (inactive); with F380Y/beta4, 0.0134 (inactive); in [9], -0.004 (inactive); in the test on R275C, -0.065 (inactive). The log fold change Tl+ flux with R275C/beta1 was -0.000905 (inactive); in the test with R275C/beta2Delta, -0.0581 (inactive); in the test with R275C/beta4, 0.0206 (inactive); with R275C/Slo1WT/beta2, 0.0082 (inactive).

For the compound `CNCC[C@@H](Oc1ccccc1C)c1ccccc1`, the parasite load remaining in [1] was 70.5% (inactive). The viability in test [1] worked out at 66.2%. The fluorescence ratio was 1.06 (inactive) in [2] and 0.98 (inactive) in [5]. Also, the inhibition in test [3] is -0.4% (inactive); in test [4] it was -3.95% (inactive). In addition, the mean signal in [6] was 246 (inactive). The fold change in test [8] (setting [13]) is 0.908 (inactive); in test [8] (setting [14]) it was 1.95. Moreover, the cell count in test [8] (setting [15]) was determined as 7910; in [8] (setting [16]), 8710. For the same compound, the results for the z-score in [10] (setting [17]) and in [10] (setting [18]) were -1.06 (inactive) and -0.171, respectively. Moreover, the log fold change Tl+ flux in the test with F380Y is 0.0847 (inactive); in the test with F380Y/beta1 it was -0.000881 (inactive); with F380Y/beta2Delta, 0.0334 (inactive); in the test with F380Y/beta4 it was 0.0851 (inactive); in [9], -0.0181 (inactive); with R275C, -0.0128 (inactive). The log fold change Tl+ flux is 0.0385 (inactive) in the test on R275C/beta1, 0.125 (active) with R275C/beta2Delta, 0.0404 (inactive) with R275C/beta4 and -0.0597 (inactive) in the test on R275C/Slo1WT/beta2.
